{"source": "PubChem BioAssay (NCI)", "note": "This is part of a sample that, as a whole, favours compounds with a hit. Of some 83,000 tested, about 20% had one in any assay.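 Percent growth is the endpoint: 0 to 100 indicates growth inhibition (40 means 60% inhibition), 0 means no net growth, and negative values indicate cell death.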 Activity calls are given as the source filed them.", "data": [{"system": "HS 578T breast", "experiment": "NCI-60 one-dose screen, 48 h (100 = growth as untreated, 0 = no growth, -100 = all killed)", "conditions": "10 µM unless noted", "description": "Growth inhibition of the HS 578T human tumor cell line is measured as a screen for anti-cancer activity. Cells are grown in 96 well plates and exposed to the test compound for 48 hours. Compounds are tested at a single concentration, which is 10^-5 M for most compounds. The reported endpoint is percent growth (GI% or GIPRCNT), where numbers from 0 - 100% represent growth inhibition, and numbers from -100% - 0 represent cell death. For example, a value of 40 represents 60% growth inhibition. A value of 0 means no net growth occurred over the course of the experiment. A value of -40 indicates 40% of cells at the beginning of the experiment died by the end of the experiment. A value of -100 means all cells are dead at the end of the experiment.\nNCI-60 Human Tumor Cell Lines Screen was performed using the standard one-dose NCI protocol, which is described in more detail at https://dtp.cancer.gov/discovery_development/nci-60/default.htm.\nCompounds with GIPRCNT values below 10 were considered active. Activity score was based on GIPRCNT using the following formula: […]\nScore is 0 for GIPRCNT values of 100 or above, 50 for GIPRCNT values of 0, and 100 for GIPRCNT values of -100.", "values": [{"smiles": "COc1ccc2c(c1)C=CC(C#N)N2C(=O)c1ccccc1", "note": "(stereo not given)", "growth": "14.9% (inactive)"}, {"smiles": "CC/C(=C(\\c1ccc(O)cc1)c1ccc(OCCN(C)CCN(C)C(=O)CCC(=O)c2c(C)[nH]c(/C=C3\\N=C(c4ccc[nH]4)C=C3OC)c2C)cc1)c1ccccc1", "growth": "83.6% (inactive)"}, {"smiles": "O=c1c2cccc3c(Nc4ccc(F)cc4)ccc(c32)c2nc3ccccc3n12", "growth": "73.6% (inactive)"}, {"smiles": "NCCSC(c1ccccc1)(c1ccccc1)c1ccccc1", "growth": "16.8% (inactive)"}, {"smiles": "COc1ccc(NC(=O)/N=c2\\oc3c(OC)cccc3cc2-c2cc3ccccc3[nH]2)cc1", "growth": "7.84% (active)"}, {"smiles": "CCN(Cc1ccc(CN(CC)C(=O)C(Cl)(Cl)Cl)cc1)C(=O)C(Cl)(Cl)Cl", "growth": "89.7% (inactive)"}, {"smiles": "CN(C)c1ccc(-c2ccc(-c3ccc(C(=N)N)cn3)o2)cc1", "growth": "-19.7% (active)"}, {"smiles": "COc1ccc(OC)c(/C=C2\\Oc3cc(OCCN4CCCC4)ccc3C2=O)c1", "growth": "86.4% (inactive)"}, {"smiles": "COc1cc(C(=O)OCCCCCCCCCCC[P+](c2ccccc2)(c2ccccc2)c2ccccc2)ccc1O", "growth": "-13.3% (active)"}, {"smiles": "Nc1c(C(=O)Nc2cccc(C(F)(F)F)c2)sc2nc3c(cc12)C(O)CCC3", "note": "(stereo not given)", "growth": "51.2% (inactive)"}, {"smiles": "O=C(CNc1ccc(Cl)cc1)Nc1ccc(-c2nc3ccccc3s2)cc1", "growth": "84.1% (inactive)"}, {"smiles": "Cc1sc(N=Nc2ccc(N(C)C)cc2)[n+]([O-])c1C", "growth": "96.3% (inactive)"}, {"smiles": "COC1=CC(c2ccc[nH]2)=N/C1=C\\c1[nH]c(C)c(C(=O)CCCCC(=O)Nc2ccccc2)c1C", "growth": "82.2% (inactive)"}, {"smiles": "CC1(C)OC2COC3(C(=O)O)OC(C)(C)OC3C2O1", "note": "(stereo not given)", "growth": "101% (inactive)"}, {"smiles": "Cc1cc2c(C(C)C)c(O)c(O)c(C=NCCCCC(=O)O)c2c(O)c1-c1c(C)cc2c(C(C)C)c(O)c(O)c(C=NCCCCC(=O)O)c2c1O", "growth": "30.9% (inactive)"}, {"smiles": "COc1ccc(/C(=N/O)c2cc(F)c(F)c(OC)c2F)cc1O", "growth": "8.26% (active)"}, {"smiles": "CN(C)C1CCC(NC2=CC(=O)C=CC2=O)CC1", "note": "(stereo not given)", "growth": "108% (inactive)"}, {"smiles": "CCNc1nc(N2CC(=O)Nc3cc(OC)ccc32)c2ccccc2n1", "growth": "7.61% (active)"}, {"smiles": "COc1cc(CCn2nnc3c(Nc4ccc(N5CCOCC5)cc4)ncnc32)cc(OC)c1", "growth": "91.2% (inactive)"}, {"smiles": "Nc1c(C(=O)Nc2cccc(C(F)(F)F)c2)sc2nc3c(cc12)CCCCC3", "growth": "16.6% (inactive)"}, {"smiles": "CCNCc1ccncc1", "growth": "103% (inactive)"}, {"smiles": "CC(C)C[C@H](NC(=O)[C@@H](Cc1ccccc1)n1ccc(Nc2ccccc2)cc1=O)B(O)O", "growth": "22.8% (inactive)"}, {"smiles": "CCCCCCCCCCCCCCCCCCOc1cccc(CCOP(=O)(O)OCC[N+](C)(C)C)c1", "growth": "93.1% (inactive)"}, {"smiles": "Cc1cc(Cl)ccc1OC(C)C(=O)Nc1nnc(C2CC2)s1", "note": "(stereo not given)", "growth": "-24.6% (active)"}, {"smiles": "O=C1NC(Cc2c[nH]c3ccccc23)C(=O)N1Cc1ccc(Cl)cc1", "note": "(stereo not given)", "growth": "108% (inactive)"}, {"smiles": "C=C1C(=O)O[C@H]2[C@H]1CC/C(COC(=O)NCCc1ccc(OC)cc1)=C\\CC[C@@]1(C)O[C@@H]21", "growth": "46% (inactive)"}, {"smiles": "CCSc1nnc(NC(=O)Cc2ccc(Cl)cc2)s1", "growth": "110% (inactive)"}, {"smiles": "O=C1CCCCC=C1C[N+](=O)[O-]", "growth": "107% (inactive)"}, {"smiles": "O=C(CSc1nc(-c2ccc(Cl)cc2)cn1-c1ccc(Cl)cc1)c1ccc(Br)cc1", "growth": "63.2% (inactive)"}, {"smiles": "O=S(=O)(NCCCNc1cc(-c2cn(-c3ccccc3)nc2-c2cccc(O)c2)ccn1)c1cccc2ccccc12", "growth": "15.6% (inactive)"}, {"smiles": "NC(=O)c1c(NC(=O)c2ccc(OCC3CCCO3)cc2)sc2c1CCCC2", "note": "(stereo not given)", "growth": "-24.5% (active)"}, {"smiles": "O=S(=O)(NCCCNc1cc(-c2cn(-c3ccccc3)nc2-c2cccc(O)c2)ccn1)c1ccc(C(F)(F)F)cc1", "growth": "22.6% (inactive)"}, {"smiles": "Cc1cc(C)c(NC(=O)c2sc3nc4c(cc3c2N)CN(Cc2ccccc2)CC4)c(C)c1", "growth": "21% (inactive)"}, {"smiles": "O=C(Nc1ccc(Br)c(Cl)c1)c1cc(F)ccc1O", "growth": "17.4% (inactive)"}, {"smiles": "O=S(=O)(c1ccccc1)n1ccc(-c2ccc3c(c2)CCO3)n1", "growth": "102% (inactive)"}, {"smiles": "CCC(c1cccc(Br)c1)C(C(=O)O)c1ccc(OC)cc1", "note": "(stereo not given)", "growth": "91.4% (inactive)"}, {"smiles": "CCN1C(=S)N(CC)C2Nn3c(s/c(=C4\\C(=O)N(C)c5ccccc54)c3=O)=NC21", "note": "(stereo not given)", "growth": "48.8% (inactive)"}, {"smiles": "O=C1c2ccccc2C(=O)c2c(N=Nc3sc(=O)[nH]c3S)cccc21", "growth": "90.3% (inactive)"}, {"smiles": "COc1cccc(NC(=O)Cn2cc3c(=O)oc4ccccc4c3n2)c1", "growth": "104% (inactive)"}, {"smiles": "COc1ccc(/C=C(\\C#N)c2ccc([N+](=O)[O-])cc2)c2ccccc12", "growth": "26.2% (inactive)"}]}]}
